PubChem BioAssay AID463213 (Sanford-Burnham Center for Chemical Genomics, 2010)
The campaign covered roughly 7,400 compounds. About 4,100 (55%) were called active.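 Rule for the calls: active = inhibition of yeast growth at or above a set limit in either of two repeat tests at 20 µM; inactive = the rest.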 So high a share suggests a set chosen from earlier hits. A selection follows.

experiment: tim10-1 ts yeast growth inhibition, retested – single concentration, luminescence, S. cerevisiae, confirmation (AID 463213);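 note: tim10-1 mutant grown at permissive 25 °C to find synthetic lethal compounds; 0% = DMSO yeast wells and 100% = medium wells without yeast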; settings: S. cerevisiae tim10-1 ts strain growth, BacTiter-Glo, 24 h; at 20 µM; active compounds read high

inhibition, active:
CCn1nccc1C(=O)Nc1ccc(Cl)c(Cl)c1 37.8%
Cc1ccc(-c2cn3cc(C)ccc3n2)cc1 43.9%
CC(=O)Oc1ccc2c(c1)C(=O)c1ccccc1C2=O 31.1%
CCc1ccc2oc(-c3ccc(N)cc3)nc2c1 41.8%
Cc1ccc(SC(CC(=O)c2ccc(C(C)(C)C)cc2)C(=O)O)cc1 (configuration not stated) 38.5%
COc1ccc(-n2cc(-c3ccccc3)c3c(=S)nc[nH]c32)cc1 34.4%
O=C1[C@@H](c2ccccc2)[C@@H](c2ccccc2)N1c1cccnc1 66.5%
Cc1[nH]c(=O)c(C(=O)/C=C/c2ccccc2)c2c1CCCC2 50.3%
O=C(c1ccccc1)N1CCC(CC2CC(c3ccc(Cl)cc3)=NO2)(C(=O)NCC2CCCCC2)CC1 (configuration not stated) 34%
COc1ccc(C(C[N+](=O)[O-])n2nc(C)cc2C)cc1 (configuration not stated) 38.1%
COc1ccc(C(=O)COC(=O)c2ccc([N+](=O)[O-])s2)cc1OC 50.6%
COc1ccc(C(=O)Nc2ccccc2C(=O)N/N=C/c2ccccc2OC)cc1 56.6%
N/C(=N\OC(=O)Cc1ccccc1[N+](=O)[O-])c1ccc(Br)cc1 55.3%
Cc1cc(N=Nc2ccc3ccccc3c2)ccc1O 36.4%
Cc1ccc(C(C[N+](=O)[O-])c2c(C)cc3ccccn23)cc1 (configuration not stated) 30.6%
CC(=O)Nc1ccc(/C=C/C(=O)c2ccccc2)cc1 36.3%
O=C(O/N=C(/c1ccccc1)c1ccncc1)c1ccccc1[N+](=O)[O-] 35.3%
Cc1[nH]c2ccccc2c1C(=O)COC(=O)c1c(-c2ccccc2)noc1C 45.4%
C[C@@H](NC(=O)OC(C)(C)C)c1nnc(S(=O)(=O)Cc2ccccc2)o1 48.3%
O=C(CSC(=S)N1CCOCC1)c1cc(Br)cc(Br)c1O 46%
S=C(NCCCc1ccccc1)Nc1ccc(Br)cc1 36.3%
O=c1nc2s/c(=C\c3ccco3)c(=O)n2nc1Cc1ccccc1 66.9%
CCSC1=C(C#N)C(=O)n2c1cc1c2CCCC1 52.3%
N/C(=N\OC(=O)CCc1ccccc1)c1ccc(Cl)cc1 57.7%
CCOC(=O)c1ccc(NC(=O)c2nc[nH]c2C(=O)NCc2ccccc2)cc1 41.4%
COc1ccc(C(=O)Nc2ccccc2C(=O)N/N=C/c2ccc(O)c(OC)c2)cc1 91.6%
O=[N+]([O-])c1ccc2oc(-c3cccc(O)c3)nc2c1 49.8%
Cc1ccc2nc(N(CCN(C)C)C(=O)C3=COCCO3)sc2c1 35.6%
CCOc1ccc(C(c2c(C)[nH][nH]c2=O)c2c(C)[nH][nH]c2=O)cc1OCC 36.1%
CC(C)(CCl)C(=O)Nc1ccc(Sc2ccc(F)cc2)cc1 51.8%
Cc1ccoc1C(=O)Nc1cccc(Oc2ccccc2)c1 43.2%

inhibition, inactive:
COc1ccc(C(=O)/C=C/c2ccc(-c3ccccc3)cc2)cc1CSCC(=O)O 22.9%
O=C(COc1ccccc1Cl)N1N=C(c2cccs2)CC1c1ccco1 (configuration not stated) 27.8%
CCCc1nc2c(c(=O)c3ccccc3n2C)c(=O)n1C1CCCCCC1 28.5%
COc1ccc(CCNc2cc(C)nc3c(-c4ccc(Cl)cc4)c(C)nn23)cc1OC 24%
CCOC(=O)N1CCC(N2Cc3cccc(C(=O)Nc4c(C)cccc4CC)c3C2=O)CC1 16.6%
C=CCNc1nc(Nc2ccc(Cl)cc2)nc(OC)n1 2.4%
O=C(NCCN1C(=O)S/C(=C\c2cccnc2)C1=O)c1cccc(OC(F)F)c1 27.6%
N#Cc1ccc(CSc2nnc(-c3ccccn3)n2-c2ccc(Cl)cc2)cc1 30.9%
CCC(=O)N1CCc2cc(S(=O)(=O)NC(C(=O)N3CCc4ccccc4C3)C(C)C)ccc21 (configuration not stated) 22.2%
COc1ccc2nc(N3CCN(C(=O)c4ccc([N+](=O)[O-])o4)CC3)sc2c1 -0.8%
COc1ccc(NC(C)=O)cc1NC(=O)CN1CCN(C2c3ccccc3-c3ccccc32)CC1 15.5%
Cc1ccc2c(c1)C1CN(C)CCC1N2S(=O)(=O)c1ccc(Oc2ccc([N+](=O)[O-])cc2)cc1 (configuration not stated) 22.1%
COc1cccc(Cn2cnc3c([N+](=O)[O-])c(C)c(C)cc32)c1 25.6%
Cc1nn2c(c1-c1ccccc1)N=C(c1ccco1)CC2c1ccccc1 (configuration not stated) 28.9%
O=[N+]([O-])c1ccc(N2CCN(c3ccc(O)cc3)CC2)c(Cl)c1 30.2%
CCOC(=O)c1c(-c2ccccc2)oc2ccc(OCC(=O)NN)cc12 15.6%
CN1c2ccccc2-c2nc3ccccc3n2C1c1ccco1 (configuration not stated) 19.8%
O=c1c(-c2ccc3c(c2)OCCO3)c(C(F)(F)F)oc2cc(O)cc(O)c12 22.5%
O=C(COC(=O)CCOc1ccccc1)Nc1cc(S(=O)(=O)N2CCCCC2)ccc1Cl 30.2%
CN(C)N1C(N)=C(C#N)C(c2ccc(Br)cc2)C2=C1CCCC2=O (configuration not stated) 8.4%
COc1ccccc1N1CCN(C(=O)c2cc(=O)c3cc(C)cc(C)c3o2)CC1 24.9%
Clc1ccccc1CSc1nnc(-c2ccco2)c(-c2ccco2)n1 27.3%
COc1ccc(OC)c2sc(NC(=O)C3COc4ccccc4O3)nc12 (configuration not stated) 23.6%
CC(=O)Cc1nsc(NC(=O)c2csc3c2CCCC3)n1 29.6%
Cc1ccc(NC(=O)CCOc2ccccc2)cc1S(=O)(=O)Nc1ccccc1Cl 29.1%
Clc1ccc(C2CC(c3cccs3)n3ncnc3N2)cc1Cl (configuration not stated) 18%
FC(F)(F)c1cccc(NC(=S)Nc2cccc(Cl)c2)c1 21.2%
S=c1[nH]nc(CSCc2ccc(Cl)cc2Cl)n1-c1ccccc1 24.7%
CCn1nc(C)c(NC(=O)/C=C/c2ccc(OC)c(COc3ccc(Br)cc3)c2)c1C 19.9%
O=[N+]([O-])c1ccc(N/N=C/c2ccccc2)cc1 27%
COc1cc(N=Cc2c(O)[nH]c3ccccc23)cc(OC)c1OC 20.7%
